Tau fibril FP: qHTS for Inhibitors of Tau Fibril Formation, Fluorescence Polarization. K18 P301L tau heparin fibrillization, Alexa594 FP, 6 h. Potency, µM (series often up to 57.7 µM), most hits filed as inhibitors. hit rate 0.39% among 280,000; also: nearly all actives have a fitted effect of over 55% in size
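Heparin (20 uM) drove fibril formation of recombinant tau K18 P301L, 15 uM unlabeled with 0.24 uM Alexa 594 label, for 6 hr at 37 C in 100 mM sodium acetate pH 7. Fluorescence polarization (555/632 nm) read 1 hr after 30 uM ThT.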
Tau fibril ThT: qHTS for Inhibitors of Tau Fibril Formation, Thioflavin T Binding; AID 1460, 2008; Potency, µM (titrated, usually from 57.4 µM), hits mostly inhibitors; recombinant tau K18 P301L, heparin-induced fibrillization, ThT fluorescence; hit rate 2.1% among 270,000; also: nearly all actives have a fitted effect of over 55% in size
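Aggregation was driven by heparin (20 uM final) acting on recombinant tau […] bearing P301L in 100 mM sodium acetate pH 7; fibrils were detected with Thioflavin T.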
TRb-SRC2 inh: qHTS for Inhibitors of the Interaction of Thyroid Hormone Receptor and Steroid Receptor Coregulator 2 | AID 1469, 2008 | Potency, µM (series often up to 106 µM), actives largely listed as inhibitors | TRbeta-SRC2 peptide binding, fluorescence polarization; receptor liganded with 1 µM T3 | Thyroid hormone receptor beta (Homo sapiens), P10828 | hit rate 0.065% among 280,000; also: nearly all actives have a fitted effect of over 50% in size
Target sequence (P10828 whole entry, looked up): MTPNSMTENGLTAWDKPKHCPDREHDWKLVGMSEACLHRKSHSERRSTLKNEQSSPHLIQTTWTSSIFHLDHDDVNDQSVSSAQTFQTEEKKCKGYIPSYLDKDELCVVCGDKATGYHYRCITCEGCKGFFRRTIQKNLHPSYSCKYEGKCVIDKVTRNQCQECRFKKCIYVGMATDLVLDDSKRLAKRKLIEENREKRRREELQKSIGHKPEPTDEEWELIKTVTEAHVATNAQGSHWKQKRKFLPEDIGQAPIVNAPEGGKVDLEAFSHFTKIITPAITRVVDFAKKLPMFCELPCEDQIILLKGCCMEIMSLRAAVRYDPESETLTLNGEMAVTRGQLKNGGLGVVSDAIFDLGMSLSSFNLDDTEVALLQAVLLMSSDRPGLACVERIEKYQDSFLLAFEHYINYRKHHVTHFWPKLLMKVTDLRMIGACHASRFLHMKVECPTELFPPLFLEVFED
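TRb LBD 0.6 uM + Texas Red SRC2 peptide 20 nM, 1 uM T3, Tris buffer w/ 5% DMSO; compound pinned, 5 h RT; FP read ex 555/em 632; normalized to unbound and bound controls.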
Tau fluor counter: Counterscreen qHTS for Inhibitors of Tau Fibril Formation, Fluorescence Polarization | tau K18 P301L (four-repeat tau fragment) Alexa594 fluorescence, heparin fibrillization | Potency, µM (titrated, usually from 57.7 µM) | hit rate 0.93% among 280,000 | AID 1463, 2008; also: nearly all actives have a fitted effect of over 55% in size
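Human K18 P301L tau (15 uM unlabeled plus 0.24 uM Alexa 594-labeled, final) in 100 mM sodium acetate pH 7 was mixed with compound and 20 uM heparin and incubated 6 hr at 37 C.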
TexasRed fluor: Total Fluorescence Counterscreen for Inhibitors of the Interaction of Thyroid Hormone Receptor and Steroid Receptor Coregulator 2; TRb/SRC2 Texas Red total fluorescence interference; Potency, µM (highest dose often 106 µM); hit rate 0.29% among 280,000; AID 1479, 2009; active = well fitted curve in either direction with a large enough effect; inconclusive = small, poorly fitted or top-dose-only effect
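Flags fluorescent or light-absorbing compounds by total fluorescence, S + 2P, at 555 nm excitation and 632 nm emission. Mixture: 20 nM Texas Red SRC2 peptide, 0.6 uM human TRb LBD, 1 uM T3, 5% DMSO; compound exposure 5 h at ambient temperature.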
Numbers stand for hits; [ ] = dose if it differs, or a comment. Only some compounds are listed: those with a hit (about 3% of all), similar ones and a draw of the others. Unless noted, calls follow the shape of the dose curve; as a rule, active = well fitted curve in the direction sought with a large enough effect; inconclusive = small, poorly fitted or top-dose-only effect, or another doubt; inactive = no such curve, though single readings can be large; an effect the other way counts as inactive or inconclusive.

Results for COc1ccc(Nc2ccc3c(c2)=NC2(CCCCC2)[N+]=3[O-])cc1 ?
Tau fibril FP: inconclusive; Tau fibril ThT: 4.5µM; TRb-SRC2 inh: inconclusive; Tau fluor counter: inconclusive; TexasRed fluor: inactive

What do the screens show for `CCCCN(CCCC)CCCCCCN(CCCC)CCCC`?
TRb-SRC2 inh: inactive; TexasRed fluor: inactive

What do the screens show for `O=C1SC(Nc2ccc(Cl)cc2)C(=O)N1Cc1ccccc1` (stereo unspecified)?
Tau fibril FP: inconclusive; Tau fibril ThT: inactive; TRb-SRC2 inh: inactive; Tau fluor counter: inconclusive; TexasRed fluor: 0.0032µM[quencher]

What do the screens show for `O=C(Cc1ccc(Cl)cc1)Nc1nnc2n1CCS2`?
Tau fibril FP: inactive; Tau fibril ThT: inactive; TRb-SRC2 inh: inactive; Tau fluor counter: inactive; TexasRed fluor: inactive

How did CCCn1c(O)c(N=Nc2ccc3ccccc3n2)c2ccccc21 do in these assays?
Tau fibril FP: inactive; Tau fibril ThT: 12.6µM; TRb-SRC2 inh: inactive; Tau fluor counter: inactive; TexasRed fluor: inactive

What do the screens show for `CC(=O)Nc1ccc(NC(=O)CCc2nc3cccnc3n2Cc2cccs2)cc1`?
Tau fibril FP: inactive; Tau fibril ThT: inconclusive; TRb-SRC2 inh: inactive; Tau fluor counter: inactive; TexasRed fluor: inactive

How did Cc1ccc(NC(=O)c2oc3ccccc3c2NC(=O)C23CC4CC(CC(C4)C2)C3)cc1 do in these assays?
Tau fibril FP: inconclusive; Tau fibril ThT: inactive; TRb-SRC2 inh: inactive; Tau fluor counter: inactive; TexasRed fluor: inactive

Results for Cc1nc(-c2cccc(NC(=O)Nc3ccc([N+](=O)[O-])cc3)c2)no1 ?
Tau fibril FP: 12.6µM; Tau fibril ThT: inconclusive; TRb-SRC2 inh: inactive; Tau fluor counter: 8.91µM[quencher]; TexasRed fluor: inactive

What do the screens show for `CCCCC(=O)Nc1nc(C)c(-c2csc(Nc3ccccc3OC)n2)s1`?
Tau fibril FP: inactive; Tau fibril ThT: inconclusive; TRb-SRC2 inh: inactive; Tau fluor counter: 16µM[quencher]; TexasRed fluor: inactive

How did CC(O)CNc1nc2sc3c(c2c(=O)n1Cc1ccco1)CCCCC3 (stereo unspecified) do in these assays?
Tau fibril FP: inconclusive; Tau fibril ThT: inconclusive; TRb-SRC2 inh: inactive; Tau fluor counter: inconclusive; TexasRed fluor: inactive

How did Cc1cc(N2CCOCC2)nc2ccc(NC(=S)N3CCCCC3C)cc12 (stereo unspecified) do in these assays?
Tau fibril FP: inactive; Tau fibril ThT: 11.2µM; TRb-SRC2 inh: inactive; Tau fluor counter: 15.8µM[quencher]; TexasRed fluor: inactive

Results for CC(=O)N1CCN(c2ccc(NC(=O)c3ccc(C(C)(C)C)cc3)cc2)CC1 ?
Tau fibril FP: inactive; Tau fibril ThT: 3.5µM; TRb-SRC2 inh: inactive; Tau fluor counter: inconclusive; TexasRed fluor: inactive

What do the screens show for `COc1ccc(N2Nc3n[nH]c(N)c3N2)cc1`?
Tau fibril FP: inactive; Tau fibril ThT: 8.9µM; TRb-SRC2 inh: inactive; Tau fluor counter: inconclusive; TexasRed fluor: inactive

Results for O=C1OCCC1N(C(=O)C1CC1)c1cccc(Cl)c1 (stereo unspecified) ?
TRb-SRC2 inh: inactive; TexasRed fluor: inactive

What do the screens show for `COc1cc(OC)c(NC(=O)N2CCSc3ccccc32)cc1Cl`?
Tau fibril FP: inactive; Tau fibril ThT: inactive; TRb-SRC2 inh: inactive; Tau fluor counter: inconclusive; TexasRed fluor: inconclusive

Results for O=C(NCCCN1CCCCCC1)c1ccc2c(c1)sc1nc(-c3ccccc3)cn12 ?
Tau fibril FP: inactive; Tau fibril ThT: inactive; TRb-SRC2 inh: inactive; Tau fluor counter: inactive; TexasRed fluor: inactive

How did COc1ccc(-c2cnnn2-c2ccc(NC(=O)c3c(F)cccc3F)cc2)cc1 do in these assays?
Tau fibril FP: inactive; Tau fibril ThT: inactive; TRb-SRC2 inh: inactive; Tau fluor counter: inactive; TexasRed fluor: inactive

Results for COCCN=c1scc(-c2cc(OC)ccc2OC)n1/N=C/c1c[nH]c2ccccc12 ?
Tau fibril FP: inactive; Tau fibril ThT: inconclusive; TRb-SRC2 inh: inactive; Tau fluor counter: 7.9µM[quencher]; TexasRed fluor: inactive

What do the screens show for `O=C1N[C@@H]2[C@H](CCCCC(=O)Oc3ccc([N+](=O)[O-])cc3)SC[C@H]2N1`?
TRb-SRC2 inh: inactive; TexasRed fluor: inactive
